The text below walks through data of PubChem BioAssay (EPA / NIEHS).

The nature of test [1]: ATG_GLI_CIS: Attagene CIS-FACTORIAL HepG2 Assay for human Zinc Finger Protein GLI1 (AID 2282945). The settings on record: HepG2, Attagene cis-factorial reporter mRNA, GLI element; actives raise or lower the signal. The essentials:
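HepG2 cells transiently transfected with cis-promoter multiplexed reporter units report endogenous transcription factor activity. After 24 h chemical exposure, reporter mRNA was quantified by RT-PCR, 6-FAM labelling, HpaI digestion and capillary electrophoresis, with bidirectional fitting against DMSO.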

Test [2] has as its target Bile acid receptor (Homo sapiens) (UniProt Q96RI1). The experiment in a line: ATG_IR1_CIS: Attagene CIS-FACTORIAL HepG2 Assay for human Nuclear Receptor Subfamily 1 Group H Member 4 (NR1H4), IR1 submotif (AID 2282946). The settings on record: IR1 reporter transcription, actives raise or lower the signal. The procedure, abridged: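 Transient MRTU transfection, HepG2; 24 h dosing; RNA → RT-PCR → 6-FAM primer extension → HpaI digest → capillary electrophoresis fluorescence. Gain/loss of signal fitted relative to DMSO.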

Test [3] is described as follows: ATG_GRE_CIS: Attagene CIS-FACTORIAL HepG2 Assay for human Glucocorticoid Response Elements (GRE) (AID 2282947). The settings on record: HepG2 GRE cis-reporter, Attagene multiplex mRNA; actives raise or lower the signal. The procedure, abridged: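 HepG2 cells transiently transfected with multiple cis-promoter reporter units measure endogenous TF activity; 24 h compound exposure. Reporter mRNA quantified by RT-PCR, FAM labelling, HpaI digestion and capillary electrophoresis; bidirectional fit vs DMSO baseline.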

Test [4] in a line: ATG_ISRE_CIS: Attagene CIS-FACTORIAL HepG2 Assay for human Interferon Regulatory Factor 1 (IRF1) binding to an Interferon-Stimulated Response Element (ISRE) (AID 2282948). The settings on record: HepG2 ISRE cis-reporter (Attagene), mRNA transcription readout; actives raise or lower the signal. The procedure, abridged: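 Transiently transfected HepG2 cells carrying cis-element reporter units, dosed 24 hours. Reporter mRNA quantified by RT-PCR, fluorescent primer extension, HpaI digestion and capillary electrophoresis. Bidirectional fitting relative to DMSO.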

Test [5] can be described thus: ATG_M_32_CIS: Attagene CIS-FACTORIAL HepG2 Assay for M32 Transcription Factor (Internal Marker) (AID 2282949).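 Note: background control marker of the multiplexed CIS panel rather than a real target.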 Particulars: HepG2 Attagene cis-factorial M32 reporter, mRNA; actives raise or lower the signal. The essentials: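 Internal background marker read-out: RT-PCR/capillary electrophoresis fluorescence of reporter transcripts from transiently transfected HepG2 cells after 24 h chemical exposure. Activity fitted bidirectionally relative to DMSO negative control.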

Test [6] can be described thus: ATG_M_06_CIS: Attagene CIS-FACTORIAL HepG2 Assay for M06 Transcription Factor (Internal Marker) (AID 2282950). The settings on record: HepG2 Attagene CIS-FACTORIAL M06 internal marker reporter; actives raise or lower the signal. The procedure, abridged:
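Fluorescence-labelled RT-PCR products from cis-promoter reporter units, cut with HpaI and resolved by capillary electrophoresis, give the signal. Cells are human HepG2, dosed for 24 h. Serves as background control, fitted relative to DMSO.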

Test [7] addresses Hepatocyte nuclear factor 6 (Homo sapiens) (UniProt Q9UBC0). The experiment in a line: ATG_HNF6_CIS: Attagene CIS-FACTORIAL HepG2 Assay for human Hepatocyte Nuclear Factor 6 (HNF6) (AID 2282952). Particulars: HepG2 Attagene cis-factorial HNF6 reporter transcription; actives raise or lower the signal. The procedure, abridged:
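HepG2 cells transiently transfected with cis-element-driven multiplexed reporter units measuring endogenous transcription factor activity. After 24 h exposure, reporter mRNA quantified by RT-PCR, FAM-labelled fragments and capillary electrophoresis; bidirectional fitting versus DMSO.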

Test [8] deals with Heat shock factor protein 1 (Homo sapiens) (UniProt Q00613). Description: ATG_HSE_CIS: Attagene CIS-FACTORIAL HepG2 Assay for human Heat Shock Transcription Factor 1 (HSE) (AID 2282953). Particulars: HepG2 HSE cis-reporter, Attagene RNA transcription; actives raise or lower the signal. The procedure, abridged: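 After a 24 h incubation with test chemical, transfected HepG2 cells were harvested for RNA; reporter transcripts were measured by RT-PCR and capillary electrophoresis. Values reflect gain or loss of signal relative to DMSO.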

Test [9] in a line: ATG_MRE_CIS: Attagene CIS-FACTORIAL HepG2 Assay for human Metal Responsive Element (MRE) (AID 2282954). The settings on record: HepG2 MRE cis-reporter transcription, Attagene multiplex; actives raise or lower the signal. The procedure, abridged:
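HepG2 cells transiently transfected with multiple cis-element reporter units measure endogenous MTF1-driven transcription. After 24 h compound exposure, reporter mRNA is quantified by RT-PCR with 6-FAM labelling, HpaI digestion and capillary electrophoresis; bidirectional fits versus DMSO.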

A short description of test [10]: ATG_PBREM_CIS: Attagene CIS-FACTORIAL HepG2 Assay for human Phenobarbital-responsive Enhancer Module (PBREM) (AID 2282955). The settings on record: HepG2 PBREM cis-reporter, Attagene multiplexed transcription; actives raise or lower the signal. The essentials:
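Endogenous transcription factors in human liver HepG2 cells drive a PBREM cis-element reporter, whose transcript level after 24 h treatment is quantified by RT-PCR with capillary electrophoresis; activity fitted in both directions against DMSO.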

In test [11] the target is Paired box protein Pax-6 (Homo sapiens) (UniProt P26367). Description: ATG_Pax6_CIS: Attagene CIS-FACTORIAL HepG2 Assay for human Paired Box 6 (PAX6) (AID 2282956). The settings on record: HepG2 CIS-FACTORIAL PAX6 reporter transcription, RNA readout; actives raise or lower the signal. The essentials:
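HepG2 cells transiently transfected with cis-promoter-driven multiplexed reporter units sensing endogenous transcription factor activity; 24 h chemical exposure. Reporter mRNA quantified by RT-PCR, 6-FAM labelling, HpaI digestion and capillary electrophoresis; bidirectional fit versus DMSO baseline.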

The nature of test [12]: ATG_PXRE_CIS: Attagene CIS-FACTORIAL HepG2 Assay for human Pregnane X Receptor Element (PXRE) (AID 2282957). Particulars: HepG2 Attagene CIS-FACTORIAL PXRE reporter, mRNA; actives raise or lower the signal. The procedure, abridged:
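HepG2 cells transiently transfected with cis-element-driven multiplexed reporter units; after 24 h chemical exposure, reporter mRNA measured by RT-PCR, 6-FAM labelling, HpaI digestion and capillary electrophoresis. Bidirectional fitting relative to DMSO.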

Test [13] can be described thus: ATG_RORE_CIS: Attagene CIS-FACTORIAL HepG2 Assay for human RAR-related Orphan Receptor Element (RORE) (AID 2282959). Particulars: HepG2 Attagene cis-factorial RORE reporter, mRNA; actives raise or lower the signal. The procedure, abridged:
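Transient MRTU transfection of human HepG2 liver cells (FuGene 6); 24 h compound exposure; TriZol RNA, oligo(dT) RT, PCR, FAM labeling, HpaI cut, CE fragment analysis. DMSO = negative control/baseline.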

Test [14] is described as follows: ATG_Sox_CIS: Attagene CIS-FACTORIAL HepG2 Assay for human SRY-box transcription factor (SOX) (AID 2282960). Particulars: HepG2 Attagene cis-factorial SOX reporter, mRNA; actives raise or lower the signal. The essentials: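 Endogenous factor activity in human liver HepG2 cells carrying transfected cis-regulated reporter units. RNA taken 24 h post-dose, reverse-transcribed, PCR-amplified and sized by capillary electrophoresis. Gain or loss of signal fitted relative to DMSO.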

The target in test [15] is Transcription factor Sp1 (Homo sapiens) (UniProt P08047). The experiment in a line: ATG_Sp1_CIS: Attagene CIS-FACTORIAL HepG2 Assay for human Specificity Protein 1 (Sp1) (AID 2282961). Particulars: HepG2 Sp1 cis-reporter transcription, actives raise or lower the signal. The essentials: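 Transient MRTU-transfected HepG2, 24 h compound exposure. Total RNA → oligo(dT) RT → PCR of reporter → 6-FAM primer extension → HpaI digest → CE. Endpoint fitted both directions vs DMSO.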

A short description of test [16]: ATG_SREBP_CIS: Attagene CIS-FACTORIAL HepG2 Assay for human Sterol Regulatory Element Binding (SREBP) (AID 2282962). The settings on record: HepG2 Attagene cis-factorial SREBP reporter, mRNA; actives raise or lower the signal. The essentials:
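HepG2 cells transiently transfected with multiplexed cis-promoter reporter units sensing endogenous transcription factors; reporter mRNA measured 24 h after dosing by RT-PCR, 6-FAM labeling, HpaI digestion and capillary electrophoresis. Bidirectional fit versus DMSO.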

For test [17], the target named is Signal transducer and activator of transcription 3 (Homo sapiens) (UniProt P40763). The experiment in a line: ATG_STAT3_CIS: Attagene CIS-FACTORIAL HepG2 Assay for human Signal Transducer and Activator of Transcription 3 (STAT3) (AID 2282963). The settings on record: HepG2, Attagene cis-factorial STAT3 reporter transcription; actives raise or lower the signal. The procedure, abridged: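 HepG2 cells transiently transfected with cis-element-driven multiple reporter transcription units; after 24 h chemical exposure, reporter mRNA measured by RT-PCR, 6-FAM primer-extension labelling, HpaI digestion and capillary electrophoresis. Bidirectional fitting versus DMSO baseline.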

Test [18] can be described thus: ATG_TA_CIS: Attagene CIS-FACTORIAL HepG2 Assay for human TA Basal Promoter (AID 2282964). The settings on record: HepG2 Attagene CIS-factorial TA basal promoter reporter; actives raise or lower the signal. The procedure, abridged: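 Multiplexed mRNA reporter assay, HepG2, 24 h. Reporter cDNA amplified, 6-FAM primer-extended, HpaI-cut, CE-sized; DMSO = negative control and baseline.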

Test [19] addresses Hypoxia-inducible factor 1-alpha (Homo sapiens) (UniProt Q16665). Description: ATG_HIF1a_CIS: Attagene CIS-FACTORIAL HepG2 Assay for human Hypoxia Inducible Factor 1 (HIF1A) (AID 2282951). The settings on record: HepG2 Attagene cis-factorial HIF1a reporter transcription; actives raise or lower the signal. The procedure, abridged: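 Transient MRTU transfection of human HepG2 liver cells, 24 h compound treatment, then total RNA isolation, oligo(dT) reverse transcription, PCR amplification, fluorescent labelling and capillary electrophoresis of reporter fragments. Gain or loss relative to DMSO.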

A short description of test [20]: ATG_PPRE_CIS: Attagene CIS-FACTORIAL HepG2 Assay for human Peroxisome Proliferator-activated Response Element (PPRE) (AID 2282958). Particulars: HepG2 PPRE cis-element reporter, Attagene transcription factor profiling; actives raise or lower the signal. The procedure, abridged:
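HepG2, transient MRTU transfection (cis promoter elements, endogenous TFs). 24 h dosing. RNA → oligo(dT) RT → PCR → 6-FAM primer extension → HpaI digest → CE. Bidirectional fit vs DMSO.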

Each structure is given as a SMILES string. Active and inactive are the calls of the source. Rule for the calls: active = hit-call score of the fitted dose curve at least 0.9, where 1 is the maximum; inactive = score below 0.9.

Sequence of Signal transducer and activator of transcription 3 (Homo sapiens) (P40763 whole entry, looked up): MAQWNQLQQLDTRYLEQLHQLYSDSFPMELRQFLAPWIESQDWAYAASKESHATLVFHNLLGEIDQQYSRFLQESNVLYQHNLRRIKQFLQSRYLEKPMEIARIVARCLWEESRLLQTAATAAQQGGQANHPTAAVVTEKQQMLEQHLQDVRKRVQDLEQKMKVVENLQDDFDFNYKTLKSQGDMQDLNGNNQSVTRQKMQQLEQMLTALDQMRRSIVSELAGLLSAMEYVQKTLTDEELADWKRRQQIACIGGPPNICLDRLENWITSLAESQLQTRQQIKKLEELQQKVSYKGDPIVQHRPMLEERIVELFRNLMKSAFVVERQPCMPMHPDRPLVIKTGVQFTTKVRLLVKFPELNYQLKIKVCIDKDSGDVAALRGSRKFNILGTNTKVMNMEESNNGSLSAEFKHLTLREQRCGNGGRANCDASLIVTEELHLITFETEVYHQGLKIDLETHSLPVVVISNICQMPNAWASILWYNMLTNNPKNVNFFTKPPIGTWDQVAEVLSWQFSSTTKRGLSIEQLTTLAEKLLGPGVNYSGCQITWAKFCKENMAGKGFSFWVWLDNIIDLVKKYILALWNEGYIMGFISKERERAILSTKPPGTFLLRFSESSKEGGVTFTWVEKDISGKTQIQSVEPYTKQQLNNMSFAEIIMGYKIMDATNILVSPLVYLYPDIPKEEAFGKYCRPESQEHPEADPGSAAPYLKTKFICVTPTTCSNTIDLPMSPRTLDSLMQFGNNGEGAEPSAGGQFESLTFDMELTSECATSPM
Sequence of Hypoxia-inducible factor 1-alpha (Homo sapiens) (Q16665 whole entry, looked up, the tested form may be a part): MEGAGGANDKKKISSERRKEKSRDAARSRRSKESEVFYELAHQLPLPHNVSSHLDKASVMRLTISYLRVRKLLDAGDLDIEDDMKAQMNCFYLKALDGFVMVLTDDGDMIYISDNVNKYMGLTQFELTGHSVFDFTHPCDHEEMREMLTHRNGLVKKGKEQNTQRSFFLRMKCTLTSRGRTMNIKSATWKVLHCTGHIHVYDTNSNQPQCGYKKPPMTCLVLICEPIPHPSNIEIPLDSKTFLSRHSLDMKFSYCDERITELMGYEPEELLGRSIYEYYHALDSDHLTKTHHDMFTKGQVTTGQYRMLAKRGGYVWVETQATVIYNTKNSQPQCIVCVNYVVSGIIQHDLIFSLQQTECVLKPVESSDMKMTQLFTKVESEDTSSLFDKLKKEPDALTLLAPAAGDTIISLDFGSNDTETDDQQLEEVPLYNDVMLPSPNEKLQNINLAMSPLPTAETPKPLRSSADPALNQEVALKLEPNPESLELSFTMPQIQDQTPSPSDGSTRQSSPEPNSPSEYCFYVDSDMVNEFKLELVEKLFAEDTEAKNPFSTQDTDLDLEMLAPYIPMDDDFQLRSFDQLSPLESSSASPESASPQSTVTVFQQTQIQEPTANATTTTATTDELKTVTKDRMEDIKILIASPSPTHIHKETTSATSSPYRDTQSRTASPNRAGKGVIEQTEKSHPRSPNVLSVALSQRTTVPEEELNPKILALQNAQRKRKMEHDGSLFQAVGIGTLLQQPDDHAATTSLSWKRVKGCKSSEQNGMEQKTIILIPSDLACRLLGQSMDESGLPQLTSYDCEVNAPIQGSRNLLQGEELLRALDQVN
Sequence of Hepatocyte nuclear factor 6 (Homo sapiens) (Q9UBC0 whole entry, looked up, the tested form may be a part): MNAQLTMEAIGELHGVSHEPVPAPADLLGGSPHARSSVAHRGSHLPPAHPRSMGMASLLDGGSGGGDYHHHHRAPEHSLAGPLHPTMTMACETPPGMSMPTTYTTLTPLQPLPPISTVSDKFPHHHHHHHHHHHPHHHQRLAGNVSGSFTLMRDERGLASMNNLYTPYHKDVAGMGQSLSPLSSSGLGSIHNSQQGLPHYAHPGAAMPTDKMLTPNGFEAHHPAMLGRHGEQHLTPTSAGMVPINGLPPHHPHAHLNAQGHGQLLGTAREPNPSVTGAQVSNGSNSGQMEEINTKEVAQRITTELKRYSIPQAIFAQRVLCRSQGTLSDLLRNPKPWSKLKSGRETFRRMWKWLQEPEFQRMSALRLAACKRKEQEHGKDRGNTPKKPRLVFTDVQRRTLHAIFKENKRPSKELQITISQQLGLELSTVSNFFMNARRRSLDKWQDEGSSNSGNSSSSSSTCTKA
Sequence of Heat shock factor protein 1 (Homo sapiens) (Q00613 whole entry, looked up): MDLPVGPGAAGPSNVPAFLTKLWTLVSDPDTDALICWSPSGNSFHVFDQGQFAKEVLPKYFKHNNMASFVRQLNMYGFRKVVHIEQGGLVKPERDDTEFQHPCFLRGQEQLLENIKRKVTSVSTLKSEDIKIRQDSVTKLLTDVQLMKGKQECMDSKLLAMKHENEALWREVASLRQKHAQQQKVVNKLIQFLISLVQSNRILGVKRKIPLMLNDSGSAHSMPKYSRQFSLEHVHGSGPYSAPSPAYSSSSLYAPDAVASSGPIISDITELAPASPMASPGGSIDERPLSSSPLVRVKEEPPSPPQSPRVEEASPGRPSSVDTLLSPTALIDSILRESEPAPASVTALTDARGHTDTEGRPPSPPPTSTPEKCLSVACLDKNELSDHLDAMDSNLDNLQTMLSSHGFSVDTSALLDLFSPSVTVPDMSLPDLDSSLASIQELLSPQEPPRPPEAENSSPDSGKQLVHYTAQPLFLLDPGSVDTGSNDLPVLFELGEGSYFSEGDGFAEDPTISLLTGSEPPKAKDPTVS
Sequence of Transcription factor Sp1 (Homo sapiens) (P08047 whole entry, looked up): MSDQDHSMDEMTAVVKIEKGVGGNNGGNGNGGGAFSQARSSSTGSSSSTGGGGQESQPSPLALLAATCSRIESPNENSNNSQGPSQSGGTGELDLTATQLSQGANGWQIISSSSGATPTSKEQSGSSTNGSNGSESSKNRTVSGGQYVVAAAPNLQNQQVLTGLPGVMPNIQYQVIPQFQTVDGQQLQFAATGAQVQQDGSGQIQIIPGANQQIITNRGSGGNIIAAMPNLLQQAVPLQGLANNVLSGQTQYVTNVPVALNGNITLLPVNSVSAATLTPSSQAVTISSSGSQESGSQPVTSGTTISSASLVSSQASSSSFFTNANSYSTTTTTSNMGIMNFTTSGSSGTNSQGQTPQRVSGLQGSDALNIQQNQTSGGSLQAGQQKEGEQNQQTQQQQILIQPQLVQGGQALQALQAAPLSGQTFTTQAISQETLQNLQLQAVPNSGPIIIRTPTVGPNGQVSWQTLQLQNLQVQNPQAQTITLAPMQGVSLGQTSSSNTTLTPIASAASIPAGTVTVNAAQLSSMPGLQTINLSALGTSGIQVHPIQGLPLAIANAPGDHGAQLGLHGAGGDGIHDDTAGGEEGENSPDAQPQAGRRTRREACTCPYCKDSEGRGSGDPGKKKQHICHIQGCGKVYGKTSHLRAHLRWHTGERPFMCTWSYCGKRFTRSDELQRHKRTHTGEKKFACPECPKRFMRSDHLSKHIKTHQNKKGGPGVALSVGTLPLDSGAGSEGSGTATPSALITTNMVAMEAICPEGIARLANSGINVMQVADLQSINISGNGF
Sequence of Bile acid receptor (Homo sapiens) (Q96RI1 whole entry, looked up): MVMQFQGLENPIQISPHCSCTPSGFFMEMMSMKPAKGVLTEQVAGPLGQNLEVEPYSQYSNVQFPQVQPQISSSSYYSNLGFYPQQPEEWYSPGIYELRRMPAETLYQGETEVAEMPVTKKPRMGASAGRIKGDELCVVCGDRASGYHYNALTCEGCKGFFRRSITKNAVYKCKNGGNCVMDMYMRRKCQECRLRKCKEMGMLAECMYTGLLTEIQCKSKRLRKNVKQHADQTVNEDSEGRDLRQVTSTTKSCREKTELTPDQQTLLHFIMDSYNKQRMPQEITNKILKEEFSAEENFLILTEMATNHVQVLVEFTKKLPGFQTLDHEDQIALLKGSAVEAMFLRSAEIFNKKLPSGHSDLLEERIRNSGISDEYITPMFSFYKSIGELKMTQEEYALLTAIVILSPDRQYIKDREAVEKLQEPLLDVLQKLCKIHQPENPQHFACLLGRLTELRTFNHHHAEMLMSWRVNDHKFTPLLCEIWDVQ
Sequence of Paired box protein Pax-6 (Homo sapiens) (P26367 whole entry, looked up): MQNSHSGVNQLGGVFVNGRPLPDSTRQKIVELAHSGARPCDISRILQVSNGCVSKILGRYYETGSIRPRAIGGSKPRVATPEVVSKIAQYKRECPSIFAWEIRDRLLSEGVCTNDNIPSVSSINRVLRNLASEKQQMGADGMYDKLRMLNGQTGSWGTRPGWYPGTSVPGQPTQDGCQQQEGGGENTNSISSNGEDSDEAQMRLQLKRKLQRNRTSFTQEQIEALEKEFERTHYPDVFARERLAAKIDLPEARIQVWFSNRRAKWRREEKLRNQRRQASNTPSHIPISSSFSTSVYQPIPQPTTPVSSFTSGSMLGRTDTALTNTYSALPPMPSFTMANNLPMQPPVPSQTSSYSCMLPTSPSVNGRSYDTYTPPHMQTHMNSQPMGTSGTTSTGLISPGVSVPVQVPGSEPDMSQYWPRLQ

As for `COc1ccc(C(=O)/C(Br)=C\C(=O)O)cc1`, the call in test [1], in test [2], in test [3], in [5], in test [6] and in test [7] was inactive. The result in test [10], in test [12], in test [14], in test [16], in [17] and in [18] was inactive. Besides, the AC50 (usually the midpoint of the concentration-response curve, whichever way the signal moves) in test [4] was 57.2 µM (active); in [8], 174 µM (active); in [9] it was 55.5 µM (active); in [11] it was 57.1 µM (active); in test [13] it was 32.5 µM (active); in [15], 59 µM (active).
With `CC1CCC(=O)C1=O` (centres undefined), the call in [1], in test [2], in test [3], in [4], in test [5] and in [6] was inactive. In addition, the call in test [19], in [7], in test [8], in [9], in [10] and in [20] was inactive. The molecule was classed as inactive in test [14], in [15], in test [17] and in test [18]. Besides, the AC50 in test [12] was 59 µM (active).
For `CCN(CC)c1cccc(C)c1`, the molecule was classed as inactive in test [1], in [2], in test [3], in test [4], in test [5] and in test [6]. The outcome in [19], in test [7], in test [8], in test [20], in test [13] and in [14] was inactive. The result in test [15], in test [16] and in [17] was inactive. In addition, the half-maximal activity concentration (AC50) in [12] was 27.7 µM (active).
Take `CO[Si](CCCS)(OC)OC`: the molecule was called inactive in [1], in test [2], in [3], in test [4], in test [5] and in [6]. The molecule was classed as inactive in [19], in test [7], in test [8], in test [9], in test [12] and in test [20]. For the same molecule, the outcome in test [13], in test [14], in test [15], in test [16], in test [17] and in test [18] was inactive.
